Where “and” joins values, the source holds several entries; their conditions need not be identical. Equal entries are not always repeated. Records with an inconclusive call do not appear. Some compounds were tested as several samples or in several runs, with calls that do not always agree. Values without a mark were called inactive. Calls of active or inactive are those of the source. Calls follow the shape of the dose curve; as a rule, active = well fitted curve in the direction sought with a large enough effect; inconclusive = small, poorly fitted or top-dose-only effect, or another doubt; inactive = no such curve, though single readings can be large or run the other way.
test: qHTS Assay for Identifying Gametocytocidal Compounds (AID 743244);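 as to max response: actives lower the fluorescent signal which means gametocytes are killed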; conditions: P. falciparum 3D7 stage III-V gametocytes, alamarBlue, 72 h; max response: stronger effect = lower value
In short: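 Fluorescence at Ex 525/Em 598 nm, recorded 24 h after alamarBlue addition, reports residual metabolic activity of 3D7 gametocytes (stages III–V) following 72 h compound exposure at 37 °C, 5% CO2.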
% is scaled to controls: 0 for no effect and ±100 for the full control effect; potency is read from the fitted curve at half-maximal effect.

| Structure (SMILES) | max response | Potency |
| --- | --- | --- |
| CC(C)NC[C@H](O)c1ccc(O)c(O)c1 | -9.19% and 21.1% | – |
| CCCn1cnc2c1c(=O)n(CCCCC(C)=O)c(=O)n2C | -8.62% and 26.7% | – |
| Nc1cc(=O)[nH]c(N)n1 | -11.1% and 4.42% | – |
| CC(C)C(=O)c1c(C(C)C)nn2ccccc12 | -11.3% and 12.6% | – |
| NC(=O)c1ncn([C@@H]2O[C@H](CO)[C@@H](O)[C@H]2O)n1 | -2.06% and 29.2% | – |
| CC(C)(C)[C@]1(O)CCN2C[C@H]3c4ccccc4CCc4cccc(c43)[C@@H]2C1 | 13.6% and 4.8% | – |
| CC(C)(C(=O)O)c1ccc(C(O)CCCN2CCC(C(O)(c3ccccc3)c3ccccc3)CC2)cc1 (configuration not stated) | -3.24% and 8.77% | – |
| C[C@](N)(Cc1ccc(O)cc1)C(=O)O | 18.5% and 8.95% | – |
| CCCCCCCCCCCCCCCC(=O)NCCO | -1.98% and 26.2% | – |
| CSc1ccc2c(c1)C(N1CCN(C)CC1)Cc1ccccc1S2 (configuration not stated) | – | 12.6 µM (active) |
| CCN(CC)CCOC(=O)C1(C2CCCCC2)CCCCC1 | 0.472% and 32.4% | – |
| CCN(CC)C(C)CN1c2ccccc2Sc2ccccc21 (configuration not stated) | 2.08% and 2.32% | – |
| Cc1cc(N)c2ccccc2[n+]1CCCCCCCCCC[n+]1c(C)cc(N)c2ccccc21 | – | 3.98 µM (active) |
| CC(CN(C)C)CN1c2ccccc2CCc2ccccc21 (configuration not stated) | 4.34% | – |
| CC1=C(CC(=O)O)c2cc(F)ccc2/C1=C\c1ccc(S(C)=O)cc1 (configuration not stated) | -9.81% and 32% | – |
| COC(=O)C1=C(C)NC(C)=C(C(=O)OC)C1c1ccccc1[N+](=O)[O-] | 13.4% and 13.1% | – |

| Structure (SMILES) | max response | Potency |
| --- | --- | --- |
| CC(C)(C)c1onc(OCP(=O)(O)O)c1CC(N)C(=O)O (configuration not stated) | 18.1% | – |
| C#CCN(C)Cc1ccccc1 | 14.1% and 13.7% | – |
| CCN(CC)CCNC(=O)c1cc(Cl)c(N)cc1OC | -1.62% | – |
| C=Cc1c(C)c2cc3[nH]c(cc4nc(cc5nc(cc1[nH]2)C(C)=C5CCC(=O)O)C(CCC(=O)O)=C4C)c(C)c3C=C | 11.4% and 22% | – |
| N=c1c[n+](N2CCOCC2)[n-]o1 | 8.18% | – |
| CCN(CC)CCCC(C)Nc1c2ccc(Cl)cc2nc2ccc(OC)cc12 (configuration not stated) | – | 3.16 µM (active) and 1 µM (active) |
| Nc1ncnc2c1ncn2[C@@H]1O[C@H](CO)[C@@H](O)[C@H]1O | -0.147% and 30.2% | – |
| CC(C(O)c1ccc(O)cc1)N1CCC(Cc2ccccc2)CC1 (configuration not stated) | – | 2.82 µM (active) |
| NC1CCN(c2cccc(Cl)n2)CC1 | 1.41% and 17.3% | – |
| CC(=O)OCC(=O)[C@@]1(O)CC[C@H]2[C@@H]3CCC4=CC(=O)CC[C@]4(C)[C@H]3C(=O)C[C@@]21C | -5.84% | – |
| COCCOC(=O)C1=C(C)NC(C)=C(C(=O)OC/C=C/c2ccccc2)C1c1cccc([N+](=O)[O-])c1 (configuration not stated) | 2.31% and 20.4% | – |
| NC(N)=NCCC[C@H](N)C(=O)O | -1.84% and -1.95% | – |
| OCc1cc(C(O)CNCCCCCCOCCCCc2ccccc2)ccc1O (configuration not stated) | – | 10 µM (active) |
| O=C1N=C(O)CN1/N=C/c1ccc(-c2ccc([N+](=O)[O-])cc2)o1 | 4.07% and 20.9% | – |
| CN(C)CC[C@@H](c1ccc(Cl)cc1)c1ccccn1 | 25.3% | 26.4 µM (active) |

— PubChem BioAssay (NCATS)
